Reference: PubChem BioAssay
Values without a mark were called inactive. No rule for the calls is given here.

What follows are molecules tested against Pantothenate synthetase (Mycobacterium tuberculosis (strain ATCC 25618 / H37Rv)) (UniProt P9WIL5) (assay: Coupled enzyme confirmation of inhibitors against recombinant Mtb PanC (AID 375;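 also: 0% = full reaction with vehicle and 100% = no enzyme background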)). Details: coupled enzyme assay; at 10 µM, hits give high values.
Pantothenate synthetase (Mycobacterium tuberculosis (strain ATCC 25618 / H37Rv)), sequence (P9WIL5 whole entry, looked up): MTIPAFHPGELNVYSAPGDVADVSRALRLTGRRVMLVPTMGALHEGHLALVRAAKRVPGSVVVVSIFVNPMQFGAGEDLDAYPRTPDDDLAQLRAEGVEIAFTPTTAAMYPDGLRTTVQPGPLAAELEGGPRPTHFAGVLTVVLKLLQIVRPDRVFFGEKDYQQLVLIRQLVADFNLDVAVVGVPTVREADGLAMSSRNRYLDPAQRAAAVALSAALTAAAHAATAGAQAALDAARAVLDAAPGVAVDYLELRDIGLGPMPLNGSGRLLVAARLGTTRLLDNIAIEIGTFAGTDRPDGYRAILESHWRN

SMILES	inhibition [%]
COc1ccc(-n2c(=O)c3c4c(sc3n3cnnc23)CC(C)CC4)cc1 (configuration not stated)	1
O=C(CN1C(=O)c2ccccc2C1=O)Nc1ccc(S(=O)(=O)NCC2CCCO2)cc1 (configuration not stated)	0
COc1ccc(N(CC(=O)Nc2ccc3c(c2)OCCO3)S(=O)(=O)c2cccnc2)cc1	0
CC1=C(C(=O)OC(C)C)C(c2ccccn2)n2ncnc2N1 (configuration not stated)	0
CCC(C)C(NC(=O)C1CCC(C)CC1)C(=O)NCc1cccnc1 (configuration not stated)	6
CCc1nnc(NC(=O)c2ccc(S(=O)(=O)NC3CCCCC3)cc2)s1	0
CC(=O)c1ccc(OCC(O)CN2CCN(Cc3ccc4c(c3)OCO4)CC2)cc1 (configuration not stated)	3
COC(=O)c1cccc(NC(=O)CSc2nnc(COc3ccccc3)n2C)c1	0
COc1ccccc1C1/C(=C(/O)c2ccccc2)C(=O)C(=O)N1CC(C)C (configuration not stated)	0
Cc1nonc1NC(=O)c1ccccc1Br	1
Nc1ncnc2nc(SCCN3CCCCC3)[nH]c12	4
CN(C)c1nc(N(C)C)nc(N(C)C)n1	2
c1ccc(-c2cc3c(nn2)CCc2nonc2-3)cc1	0
Cc1ccc(-n2c(Cc3cccn3C)nnc2SCC(=O)NCc2ccc3c(c2)OCO3)cc1	0
CC1CCN(C(=O)CSc2nc3ccccc3[nH]2)CC1	0
O=C(Cc1ccccc1)N1CCCC(c2nc(-c3cccs3)no2)C1 (configuration not stated)	0
Cc1ccc(-n2nnnc2SCC(=O)c2cc(C)n(-c3cc(C)on3)c2C)cc1	4
